Measurements as given in PubChem BioAssay (NCATS).
Records with an inconclusive call do not appear. Activity calls are given as the source filed them. Calls follow the shape of the dose curve; as a rule, active = well fitted inhibition curve with a large enough effect; inconclusive = small, poorly fitted or top-dose-only effect; inactive = flat fitted curve, though single readings scatter.

Key:
Assay in all cases: qHTS profiling for inhibitors of Plasmodium falciparum proliferation (AID 504749); also: nearly all actives have a fitted effect of over 60% in size
Settings in all cases: P. falciparum in erythrocytes, SYBR Green DNA, 72 h; series mostly up to 28.7 µM
AS120 = system: AS120
How it was run: (§1)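 In a 72 h erythrocytic culture (37 C, humidified, 5% CO2) at 2.5% hematocrit and 0.3% starting parasitemia, compounds were tested; SYBR Green I in detergent lysis buffer stained parasite DNA overnight.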

ATS189 = system: ATS189
How it was run: as §1

CP211 = system: CP211
How it was run: as §1

CP215 = system: CP215
How it was run: as §1

CP262 = system: CP262
How it was run: as §1

CP266 = system: CP266
How it was run: as §1

CP268 = system: CP268
How it was run: as §1

CP269 = system: CP269
How it was run: as §1

CP297 = system: CP297
How it was run: as §1

CP305 = system: CP305
How it was run: as §1

CP315 = system: CP315
How it was run: as §1

CP325 = system: CP325
How it was run: as §1

CP329 = system: CP329
How it was run: as §1

CP335 = system: CP335
How it was run: as §1

DIV14 = system: DIV14
How it was run: as §1

DIV17 = system: DIV17
How it was run: as §1

DIV30 = system: DIV30
How it was run: as §1

GB4 = system: GB4
How it was run: as §1

PC26 = system: PC26
How it was run: as §1

TAB113 = system: TAB113
How it was run: as §1

Measured: Potency

CC(=O)OC1CC2CCC1(C)C2(C)C (stereo not given)
inactive: all assays above
